Measurements as given in the supplement of paper PMC9334596.
Values joined by “and” are separate entries in the source; they are usually repeats but may differ in a detail not shown here. Identical values can stand only once. In all, about 5,300 compounds were measured (“PER2::LUC luminescence relative to vehicle control”: median about 0.96, highest 2% from about 1.3 on). The sample holds the highest values, similar compounds and a random draw of the others, so the mix is not that of the screen.

Tested on: mPer2Luc MEF
Experiment: PER2::LUC luminescence relative to vehicle control (fold of vehicle); higher = higher PER2::LUC reporter signal
Conditions: 10 µM
Outline: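 The value is PER2::LUC luminescence expressed as fold of vehicle control. Mouse embryonic fibroblasts carrying the mPer2Luc reporter were seeded at ~3000 cells per well in 384-well plates and grown in DMEM with 10% FBS at 37 °C and 5% CO2. Compounds from commercial libraries were added at 10 μM 48 h after seeding, and luminescence was read with the ONE-Glo luciferase assay system 24 h and 30 h after treatment, followed by an alamarBlue viability assay.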

Structure (SMILES): COc1ccc(CCN2CN=C(SCc3ccc(Cl)cc3)NC2)cc1OC
- PER2::LUC luminescence (time after treatment 24 h): 0.912
- PER2::LUC luminescence (time after treatment 30 h): 0.83

Structure (SMILES): Clc1ccc(N/N=C(/c2ccccc2)c2ccccn2)nc1
- PER2::LUC luminescence (time after treatment 24 h): 0.832
- PER2::LUC luminescence (time after treatment 30 h): 0.785

Structure (SMILES): C[C@@H]1C[C@H]2[C@@H]3C[C@H](F)C4=CC(=O)C(Cl)=C[C@]4(C)[C@@]3(F)[C@@H](O)C[C@]2(C)[C@@]1(O)C(=O)CO
- PER2::LUC luminescence (time after treatment 24 h): 0.765
- PER2::LUC luminescence (time after treatment 30 h): 0.857

Structure (SMILES): O=C(O)c1ccc2cc(-c3ccc(O)c(C45CC6CC(CC(C6)C4)C5)c3)ccc2c1
- PER2::LUC luminescence (time after treatment 24 h): 1.59
- PER2::LUC luminescence (time after treatment 30 h): 1.63

Structure (SMILES): CC(Cc1ccccc1)Nc1ncnc2c1ncn2C1OC(CO)C(O)C1O (single isomer, unassigned; (-))
- PER2::LUC luminescence (time after treatment 24 h): 0.925
- PER2::LUC luminescence (time after treatment 30 h): 0.965

Structure (SMILES): CN1CCN(C2CCC(n3cc(-c4ccc(Oc5ccccc5)cc4)c4c(N)ncnc43)CC2)CC1 (stereo not drawn)
- PER2::LUC luminescence (time after treatment 24 h): 0.091
- PER2::LUC luminescence (time after treatment 30 h): 0.137

Structure (SMILES): Nc1ccc(CCNc2ncnc3c2ncn3C2OC(CO)C(O)C2O)cc1 (stereo not drawn)
- PER2::LUC luminescence (time after treatment 24 h): 0.951
- PER2::LUC luminescence (time after treatment 30 h): 0.857

Structure (SMILES): CCCCOC(=O)c1ccc(N)cc1
- PER2::LUC luminescence (time after treatment 24 h): 1.06 and 1.09
- PER2::LUC luminescence (time after treatment 30 h): 1.28 and 1.2

Structure (SMILES): COc1cc2ncnc(Nc3cccc(I)c3)c2cc1OC
- PER2::LUC luminescence (time after treatment 24 h): 0.808
- PER2::LUC luminescence (time after treatment 30 h): 0.774

Structure (SMILES): COc1ccc(-c2cc(=O)c3c(O)c(OC)c(OC)c(OC)c3o2)cc1
- PER2::LUC luminescence (time after treatment 24 h): 1.03
- PER2::LUC luminescence (time after treatment 30 h): 1.16

Structure (SMILES): CC(C(=O)O)c1ccc2c(c1)CC(=O)c1ccccc1S2 (stereo not drawn)
- PER2::LUC luminescence (time after treatment 24 h): 1.05
- PER2::LUC luminescence (time after treatment 30 h): 1.08

Structure (SMILES): O=C1OC(C=Cc2ccccc2)=NC1=Cc1cccnc1
- PER2::LUC luminescence (time after treatment 24 h): 1.03
- PER2::LUC luminescence (time after treatment 30 h): 1.05

Structure (SMILES): CC1=C(/C=C/C(C)=C/C=C/C(C)=C/C=C/C=C(C)/C=C/C=C(C)/C=C/C2=C(C)CCCC2(C)C)C(C)(C)CCC1
- PER2::LUC luminescence (time after treatment 24 h): 1.07
- PER2::LUC luminescence (time after treatment 30 h): 0.941

Structure (SMILES): CCCCc1ccc(NC(C)=O)c(C)c1
- PER2::LUC luminescence (time after treatment 24 h): 1.1
- PER2::LUC luminescence (time after treatment 30 h): 1.05

Structure (SMILES): COc1cc(-c2nc3ccccc3s2)ccc1O
- PER2::LUC luminescence (time after treatment 24 h): 1.37
- PER2::LUC luminescence (time after treatment 30 h): 1.5

Structure (SMILES): CCN(CC)CCOc1ccc(C(=C(Cl)c2ccccc2)c2ccccc2)cc1
- PER2::LUC luminescence (time after treatment 24 h): 0.934 and 0.704
- PER2::LUC luminescence (time after treatment 30 h): 1.73 and 0.773

Structure (SMILES): CC(C)(C)OC(=O)N1CCC(OCc2nc(-c3ccncc3)no2)CC1
- PER2::LUC luminescence (time after treatment 24 h): 0.986
- PER2::LUC luminescence (time after treatment 30 h): 0.843

Structure (SMILES): N#CC[C@H](C1CCCC1)n1cc(-c2ncnc3[nH]ccc23)cn1
- PER2::LUC luminescence (time after treatment 24 h): 0.99
- PER2::LUC luminescence (time after treatment 30 h): 1.13

Structure (SMILES): Cn1ccc2cc(NC(=O)Nc3cccnc3)ccc21
- PER2::LUC luminescence (time after treatment 24 h): 1.15
- PER2::LUC luminescence (time after treatment 30 h): 0.855

Structure (SMILES): O=C(/C=C/c1ccc(O)c(O)c1)c1ccc(O)cc1O
- PER2::LUC luminescence (time after treatment 24 h): 1.04
- PER2::LUC luminescence (time after treatment 30 h): 1.13

Structure (SMILES): N[C@@]1(C(=O)O)CN[C@@H](C(=O)O)C1
- PER2::LUC luminescence (time after treatment 24 h): 0.997
- PER2::LUC luminescence (time after treatment 30 h): 0.949

Structure (SMILES): c1ccc(Cc2nc3ccccc3[nH]2)cc1
- PER2::LUC luminescence (time after treatment 24 h): 1.17
- PER2::LUC luminescence (time after treatment 30 h): 0.971

Structure (SMILES): CCc1c(C(=O)NNC(=O)C(O)c2cc(F)cc(F)c2)ccc(O)c1C (stereo not drawn)
- PER2::LUC luminescence (time after treatment 24 h): 0.99
- PER2::LUC luminescence (time after treatment 30 h): 0.823

Structure (SMILES): c1ccc(-c2ccc(C(c3ccccc3)n3ccnc3)cc2)cc1 (stereo not drawn)
- PER2::LUC luminescence (time after treatment 24 h): 1.45
- PER2::LUC luminescence (time after treatment 30 h): 1.32

Structure (SMILES): O=C(NCc1nc2ccccc2c(=O)n1-c1ccc(F)cc1)Nc1ccc(Cl)c(C(F)(F)F)c1
- PER2::LUC luminescence (time after treatment 24 h): 1
- PER2::LUC luminescence (time after treatment 30 h): 0.929

Structure (SMILES): CC1=C(/C=C/C(C)=C\C=C\C(C)=C\C(=O)O)C(C)(C)CCC1
- PER2::LUC luminescence (time after treatment 24 h): 2.08
- PER2::LUC luminescence (time after treatment 30 h): 1.87

Structure (SMILES): CNC(=O)c1cc(Oc2ccc(NC(=O)c3cccc(C(F)(F)F)c3)cc2)ccn1
- PER2::LUC luminescence (time after treatment 24 h): 1.15
- PER2::LUC luminescence (time after treatment 30 h): 1.14

Structure (SMILES): COc1c(O)c2c(=O)cc(OC)c3c4c(OC)cc(=O)c5c(O)c(OC)c6c(c(c1CC(C)=C6C(C)=O)c23)c54
- PER2::LUC luminescence (time after treatment 24 h): 0.779
- PER2::LUC luminescence (time after treatment 30 h): 0.948

Structure (SMILES): CN(C/C=C/c1ccccc1)Cc1cccc2ccccc12
- PER2::LUC luminescence (time after treatment 24 h): 0.5
- PER2::LUC luminescence (time after treatment 30 h): 0.535

Structure (SMILES): C/C=C/C(=O)N1C(=O)OC[C@@H]1Cc1ccccc1
- PER2::LUC luminescence (time after treatment 24 h): 0.864
- PER2::LUC luminescence (time after treatment 30 h): 0.846

Structure (SMILES): O=C(/C=C/c1ccc(O)cc1)c1ccc(O)cc1O
- PER2::LUC luminescence (time after treatment 24 h): 1.24
- PER2::LUC luminescence (time after treatment 30 h): 1.41

Structure (SMILES): COc1ccc2c(C)cc(=O)oc2c1
- PER2::LUC luminescence (time after treatment 24 h): 0.984
- PER2::LUC luminescence (time after treatment 30 h): 1.02

Structure (SMILES): CCN(CC)CCNC(=O)COc1ccc(OC)cc1
- PER2::LUC luminescence (time after treatment 24 h): 1.38
- PER2::LUC luminescence (time after treatment 30 h): 1.49

Structure (SMILES): CC12CCC3c4ccc(O)cc4CCC3C1CCC2O (stereo not drawn)
- PER2::LUC luminescence (time after treatment 24 h): 0.721
- PER2::LUC luminescence (time after treatment 30 h): 0.751

Structure (SMILES): Cc1cc(OCc2nc(-c3ccccc3Cl)cs2)ccc1CCC(=O)O
- PER2::LUC luminescence (time after treatment 24 h): 1.11
- PER2::LUC luminescence (time after treatment 30 h): 1.28

Structure (SMILES): C[C@H]1CCN(C(=O)CC#N)C[C@H]1N(C)c1ncnc2[nH]ccc12
- PER2::LUC luminescence (time after treatment 24 h): 1
- PER2::LUC luminescence (time after treatment 30 h): 1.02

Structure (SMILES): CC[C@@H](C)[C@@H](O)[C@H](C)C(=O)[C@H](C)/C=C(\C)C[C@H](C)[C@@H]1OC(=O)[C@H]1CC
- PER2::LUC luminescence (time after treatment 24 h): 1.06
- PER2::LUC luminescence (time after treatment 30 h): 0.925

Structure (SMILES): COc1ccc(C(=O)/C=C/c2ccccc2)cc1
- PER2::LUC luminescence (time after treatment 24 h): 1.25
- PER2::LUC luminescence (time after treatment 30 h): 1.28

Structure (SMILES): O=C(/C=C/c1ccc(O)cc1)CC(=O)/C=C/c1ccc(O)cc1
- PER2::LUC luminescence (time after treatment 24 h): 1.1
- PER2::LUC luminescence (time after treatment 30 h): 1.07

Structure (SMILES): COc1cc2c(c(OC)c1OC)-c1ccc(OC)c(=O)cc1[C@@H](NC=O)CC2
- PER2::LUC luminescence (time after treatment 24 h): 0.938
- PER2::LUC luminescence (time after treatment 30 h): 0.84

Structure (SMILES): O=c1cc(-c2ccccc2)oc2cc(O)c(O)c(O)c12
- PER2::LUC luminescence (time after treatment 24 h): 1.13
- PER2::LUC luminescence (time after treatment 30 h): 1.1

Structure (SMILES): O=C[C@H](O)[C@@H](O)[C@H](O)CO (racemic)
- PER2::LUC luminescence (time after treatment 24 h): 0.94
- PER2::LUC luminescence (time after treatment 30 h): 1.06

Structure (SMILES): OC[C@H]1O[C@@H](O[C@H]2[C@H](O)[C@@H](O)C(O)O[C@@H]2CO)[C@H](O)[C@@H](O)[C@H]1O (stereo partly drawn)
- PER2::LUC luminescence (time after treatment 24 h): 1.03
- PER2::LUC luminescence (time after treatment 30 h): 1.06

Structure (SMILES): NC(=NC12CC3CC(CC(C3)C1)C2)Nc1ccc(I)cc1
- PER2::LUC luminescence (time after treatment 24 h): 1.06
- PER2::LUC luminescence (time after treatment 30 h): 0.918

Structure (SMILES): N/C(=N\C(=O)c1nc(Cl)c(N)nc1N)NCc1ccccc1
- PER2::LUC luminescence (time after treatment 24 h): 1.08
- PER2::LUC luminescence (time after treatment 30 h): 0.986

Structure (SMILES): CCOc1ccc(-n2c(C(C)N(Cc3cccnc3)C(=O)Cc3ccc(OC(F)(F)F)cc3)nc3ncccc3c2=O)cc1 (stereo not drawn)
- PER2::LUC luminescence (time after treatment 24 h): 0.97
- PER2::LUC luminescence (time after treatment 30 h): 0.944

Structure (SMILES): Nc1ncnc2c1c(-c1ccc(Oc3ccccc3)cc1)nn2[C@@H]1CCCNC1
- PER2::LUC luminescence (time after treatment 24 h): 0.544
- PER2::LUC luminescence (time after treatment 30 h): 0.62

Structure (SMILES): CCCC(C(=O)O)c1c(C)nc2ccc(Cl)cc2c1-c1ccccc1 (stereo not drawn)
- PER2::LUC luminescence (time after treatment 24 h): 1.02
- PER2::LUC luminescence (time after treatment 30 h): 0.957

Structure (SMILES): CC(C)Cc1ccc([C@@H](C)C(=O)O)cc1
- PER2::LUC luminescence (time after treatment 24 h): 0.974
- PER2::LUC luminescence (time after treatment 30 h): 0.981
